# From ChEMBL document CHEMBL3988442, “University of Dundee, Small-Polar-MMV Screening Library” (2021)
# The whole screen tested about 65,000 compounds, of which about 65 (0.1%) showed an effect of 50% or more. The full list was thinned out, with strong results kept by preference.
# Target: Tryptophan--tRNA ligase (Mycobacterium tuberculosis (strain ATCC 25618 / H37Rv)) (UniProt P9WFT3)
# Assay: Biochemical assay for Mt-TrpRS
# Type: functional
# Set-up: scale not given: direction of the effect not stated beside the values
# Details: 10 µM
# Sequence of Tryptophan--tRNA ligase (Mycobacterium tuberculosis (strain ATCC 25618 / H37Rv)) (P9WFT3 whole entry): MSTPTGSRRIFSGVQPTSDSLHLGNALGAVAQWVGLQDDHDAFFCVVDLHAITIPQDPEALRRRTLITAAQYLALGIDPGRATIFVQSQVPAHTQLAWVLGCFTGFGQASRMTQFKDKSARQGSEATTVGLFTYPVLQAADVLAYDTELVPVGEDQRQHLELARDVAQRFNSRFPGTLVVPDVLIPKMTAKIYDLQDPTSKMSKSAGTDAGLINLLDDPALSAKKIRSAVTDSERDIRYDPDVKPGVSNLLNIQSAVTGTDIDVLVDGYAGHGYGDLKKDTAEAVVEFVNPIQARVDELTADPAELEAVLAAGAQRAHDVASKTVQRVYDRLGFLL
row,Compound,Percent Effect
1,COCCN1C[C@H]2CCN(C(=O)Nc3ccccc3C)CC[C@H]2S1(=O)=O,-4.45%
2,CC(NCc1c(C(C)C)nn(C)c1N1CCOCC1)C(N)=O (stereo unspecified),-6.01%
3,CCn1cc(NC(=O)NC(CO)Cc2c[nH]c3ccccc23)cn1 (stereo unspecified),2.58%
4,CCNC(=O)[C@@H]1C[C@@H](N)CN1C(=O)c1cc2ccccc2[nH]1,2.18%
5,COc1c(CNC2CCN(c3ncccn3)CC2)c(C(C)C)nn1C,1.66%
6,CC(C)(C)c1nc(CN(Cc2cccs2)C2CCS(=O)(=O)C2)no1 (stereo unspecified),-0.877%
7,NCCN1C(=O)CC[C@H]2CN(Cc3ccc4occc4c3)CC[C@H]21,1.29%
8,CCn1c(C(=O)N2CCN(CC(C)O)CC2)cc2ccccc21 (stereo unspecified),0.24%
9,CN(Cc1nnc2n1CCC2)C(=O)c1ccc2c(c1)OCCO2,69.5%
10,O=C(C1CCC1)N1C[C@H]2CNC[C@H]2C1,9.01%
11,CCn1nnnc1-c1cccc(NCc2nc(C)ccc2O)c1,-6.59%
12,Cc1nn(C)c(C)c1C1CCCN1C(=O)c1ccc(Cl)o1 (stereo unspecified),0%
13,CS(=O)(=O)N1CC[C@]2(O)CCN(c3cc(C#N)ccn3)C[C@@H]2C1,-1.89%
14,Cc1ccc(N2C[C@H](C(=O)N3CCOCC3)[C@@H]3CCO[C@@H]3C2)nn1,-1.89%
15,Cc1nnc(NC(=O)CN(C)C2CCCN(c3cccnn3)C2)s1 (stereo unspecified),-2.71%
16,O=C(NC1CC1)N1CCC2(CC1)C(=O)NCCN2Cc1ccccc1,-5.09%
17,O=C(NS(=O)(=O)c1cccnc1)C1CC(c2ccccc2)=NO1 (stereo unspecified),54.1%
18,CCS(=O)(=O)N1CCC[C@]2(C(=O)N(C)C)CN(c3ccccn3)C[C@@H]2C1,-1.99%
19,COc1cc(Cl)ccc1C(=O)NCc1nncn1C,-10.5%
20,CCNC(=O)N(C)C(c1cccc(F)c1)c1ccccn1 (stereo unspecified),2.8%
21,CC(C)NC(=O)N1CCC2(CC1)C(=O)NCCN2Cc1ccccc1,-4.29%
22,c1cnnc(N2CCCC(NCc3nc(-c4cccs4)no3)C2)c1 (stereo unspecified),-1.29%
23,O=C(O)CCCC(=O)N1CCC(c2noc3cc(F)ccc23)CC1,1.46%

row,Compound,Percent Effect
1,c1cc(CNCC2CNc3ccnn3C2)cc(Cn2cccn2)c1 (stereo unspecified),2.73%
2,Cc1cccc(CN2CCC[C@@H]3CN(C(=O)c4ccco4)C[C@@H]32)n1,0.174%
3,Cc1nn(C)c(N(C)C)c1CNCCS(C)(=O)=O,57.4%
4,Cc1cnn(CC2CCCN2Cc2nc(N)c3ccccc3n2)c1 (stereo unspecified),57.9%
5,COc1ccc(CN2C[C@@H]3CN(S(=O)(=O)C4CC4)C[C@@H]3C2=O)cc1,2.34%
6,c1cnc(N2CCO[C@H]3CN(Cc4ccsc4)C[C@H]32)nc1,-4.69%
7,Cc1noc(C)c1CN(Cc1cccs1)C1CCS(=O)(=O)C1 (stereo unspecified),59.4%
8,Cc1nn(C)c2c(=O)n(CC(=O)NCCC3=CCCCC3)ccc12,2.33%
9,CCN(CC)S(=O)(=O)N1CCCC1c1cccc(Nc2ncc(C)s2)n1 (stereo unspecified),1.88%
10,Cc1ncsc1C(=O)N(Cc1ccccn1)C1CC1,75.1%
11,COc1ccc(C(=O)N2CCO[C@H]3[C@@H](OCC4CC4)CC[C@@H]32)cc1F,-0.755%
12,Cc1ncsc1C(=O)N(Cc1cccs1)C1CC1,-1.87%
13,CC(C)NC(=O)N(C)C(c1cccc(F)c1)c1ccccn1 (stereo unspecified),-3.48%
14,COc1ccccc1CN1CCC(c2nccc(C)n2)C1 (stereo unspecified),22%
15,COCCN1CCC(NCc2ccc(F)cc2F)C1 (stereo unspecified),83.4%
16,Cc1nc(C)c(CNC[C@@]2(COc3cccnc3)C[C@@H](O)[C@@H](O)C2)s1,-10.4%
17,COc1ccc2nnc(CCC(=O)NCc3cccn3C)n2n1,1.87%
18,CC(=O)Nc1ccc(CN2C[C@H]3CC[C@@H]2CN(c2ncccn2)C3)cc1,3.06%
19,Cc1cnn(CC2CCCN2Cc2nnc(C(C)C)o2)c1 (stereo unspecified),60.5%
20,CC(C)Cc1noc(CN2CCN(c3nccs3)CC2)n1,-1.84%
21,Cc1ncoc1C(=O)N1C[C@H]2CCC[C@@]2(COCC2CCOCC2)C1,-1.66%
22,c1ccc(CN2C[C@H]3CCC[C@@]3(COCC3CC3)C2)nc1,-0.775%
23,CN1C(=O)CC(C(=O)O)C12CCN(Cc1ccc(Cl)c(F)c1)CC2 (stereo unspecified),54.6%

row,Compound,Percent Effect
1,Cc1cccc(NCc2nc(C)ccc2O)c1,52.2%
2,O=C(CC1CC1)N1CCO[C@H]2[C@H](OCCCn3cccn3)CC[C@@H]21,-5.05%
3,COCCN1C(=O)CO[C@H]2CN(S(=O)(=O)c3ccccc3)C[C@H]21,-1.73%
4,CCCc1noc(CN2CCN(c3nccs3)CC2)n1,2.03%
5,CN1CCc2nc(C3CCCN(S(=O)(=O)N4CCCC4)C3)ncc2C1 (stereo unspecified),-5.94%
6,CC(C)N1CCCC2(CCN(Cc3noc(C4CCCC4)n3)C2)C1=O (stereo unspecified),54.2%
7,Cc1c(Cl)c(C(=O)NC(C)CN2CCOCC2)nn1C (stereo unspecified),-1.4%
8,COc1cccc(F)c1CN1CCC(c2nc(C)cc(C)n2)C1 (stereo unspecified),70.2%
9,CCN(CC)CC(=O)N(C)C(c1cccc(F)c1)c1ccccn1 (stereo unspecified),0.435%
10,Cc1ccc(CN2CC(C(=O)NC(C)C)C3(CCOCC3)C2)s1 (stereo unspecified),0.402%
11,CCN(CCCNCc1c(C)nn(C)c1N(C)C)S(C)(=O)=O,-2.27%
12,Cc1cc(NC(=O)CN2CCc3cncnc3C2)no1,69%
13,Cc1cccc(COC[C@]23COC[C@H]2CN(c2ncccn2)C3)n1,-0.382%
14,CN(Cc1ccco1)[C@@H]1CN(Cc2ccc(F)cc2)[C@@H]2CCCO[C@H]12,-5.38%
15,CCn1cnnc1C1CCN(C(=O)c2cc3c(s2)CCCC3)CC1,-7.73%
16,CCn1cc(S(=O)(=O)NC(=O)CCc2c[nH]c3ccccc23)cn1,57.5%
17,CCOc1ccc2ccccc2c1CNCC1CCS(=O)(=O)C1 (stereo unspecified),-4.67%
18,Cc1ccccc1CNC(=O)N1C[C@H]2C[C@H](C(=O)N3CCCC3)[C@@H](C1)O2,-2.16%
19,c1cnc(-c2nc(CN3CCn4c(nnc4C4CC4)C3)cs2)nc1,-3.46%
20,c1cncc(CN2CCO[C@H]3[C@H](OCCN4CCCC4)CC[C@@H]32)c1,2.57%
21,Cc1ccc(-c2nc(CN3CCCC3Cn3cncn3)co2)cc1 (stereo unspecified),-4.8%
22,CCn1c(C(=O)N2CCN(C(=O)NC(C)C)CC2)cc2ccccc21,0.24%
23,CCc1noc(CN2CCN(c3nccs3)CC2)n1,71.8%

row,Compound,Percent Effect
1,CC(C)c1nc(CN2CCC(c3ccnn3CCO)CC2)no1,61.5%
2,O=S1(=O)CCC(N(Cc2nc(-c3ccccn3)no2)Cc2cccs2)C1 (stereo unspecified),-6.38%
3,O=C(COc1cccc(Br)c1)N1CCOCC1c1ncon1 (stereo unspecified),-4.77%
4,c1ccc(CN2CC[C@@H]3O[C@@H](COCCN4CCCC4)CC[C@@H]32)nc1,1.72%
5,Cc1ccc(CN2C[C@H](N3CCOCC3)[C@@H]3OCCC[C@@H]32)o1,-6.03%
6,CCc1nc(CN(C)C2CCCN(c3cccnn3)C2)no1 (stereo unspecified),10.3%
7,CN(Cc1cccnc1)C[C@H]1OC[C@@H]2CCN(C(=O)C3CC3)C[C@@H]21,-1.23%
8,Cc1nn(C)c(N(C)C)c1CNCCNS(C)(=O)=O,-3.19%
9,CC(C)C(NC(=O)C1CC1)c1cc(O)nc(-c2cccnc2)n1 (stereo unspecified),2.42%
10,Cc1ccc(CS(=O)(=O)CC(=O)NCCCOC(C)C)cc1,-5.37%
11,COc1ccccc1OCCc1nnc(NC(=O)C2CC23CCC3)s1 (stereo unspecified),72.7%
12,CC(C(=O)NCc1ccc(N2CCCCC2)nc1)S(C)(=O)=O (stereo unspecified),-4.1%
13,Cc1nn(C)c(N(C)C)c1CNCCCN(C)S(C)(=O)=O,-0.817%
14,C=Cn1ncc(CN2CCC(c3ncc(Cl)cc3S(C)(=O)=O)CC2)c1C,67.3%
15,O=C(NCc1ccccc1)N1C[C@H]2CCN[C@H]2C1,2.62%
16,O=C(C1=CCCC1)N1CCO[C@H]2[C@@H](OCC3CC3)CC[C@@H]21,0.105%
17,CN(C)C(=O)c1cncnc1-c1ccc(CNC(=O)C2CCCO2)cc1 (stereo unspecified),59.1%
18,COCCNC(=O)[C@H]1C[C@@H]2CCN(c3ccccc3)C[C@H]2O1,6.99%
19,COCCN1CCC(NCc2cc(F)ccc2F)C1 (stereo unspecified),12.2%
20,Fc1cccc(-c2nc(CN3CCCC3Cn3cncn3)co2)c1 (stereo unspecified),10.9%
21,Cc1csc(C(=O)NCCN2CCC(c3cccs3)CC2)c1,0.44%
22,CCc1nnc(CN2CCCC2Cn2cc(C)cn2)o1 (stereo unspecified),9.78%
